# Data from the supplement of paper PMC8728848.
# The entries come from a sample that favours the strongest signals as a whole.
# Legend:
# Assay in all cases: glycan array binding signal (z-score within array); higher = stronger binding
# Details in all cases: glycan notation: IUPAC condensed, linker removed
# [1] = tested on: Gal(b1-4)GlcNAc(b1-3)Gal(b1-4)GlcNAc(b1-3)Gal(b1-4)GlcNAc
# Summary of the method: (§1)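 The binding signal is a Z-score computed within each array and averaged over linkers. Arrays of the same protein sequence at different concentrations or buffers were also averaged together. Data originate from 3228 arrays in the Consortium for Functional Glycomics database, kept only where the protein sequence was available.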
# [2] = tested on: Gal(b1-4)GlcNAc(b1-3)Gal(b1-4)[Fuc(a1-3)GlcNAc(b1-6)]Gal(b1-4)Glc
# Summary of the method: as §1
# [3] = tested on: Gal(b1-4)GlcNAc(b1-3)Gal(b1-4)GlcNAc(b1-3)Gal(b1-4)GlcNAc(b1-3)Gal(b1-4)GlcNAc(b1-3)Gal(b1-4)GlcNAc(b1-2)Man(a1-3)[Gal(b1-4)GlcNAc(b1-3)Gal(b1-4)GlcNAc(b1-3)Gal(b1-4)GlcNAc(b1-3)Gal(b1-4)GlcNAc(b1-3)Gal(b1-4)GlcNAc(b1-2)Man(a1-6)]Man(b1-4)GlcNAc(b1-4)[Fuc(a1-6)]GlcNAc
# Summary of the method: as §1
# [4] = tested on: Gal(b1-4)GlcNAc(b1-3)Gal(b1-4)GlcNAc(b1-3)GalNAc
# Summary of the method: as §1
# [5] = tested on: Gal(b1-4)GlcNAc(b1-3)Gal(b1-4)GlcNAc
# Summary of the method: as §1
# [6] = tested on: Gal(b1-4)GlcNAc(b1-6)[Gal(b1-3)]GalNAc
# Summary of the method: as §1
# [7] = tested on: Gal(b1-4)GlcNAc(b1-3)Gal(b1-4)[Fuc(a1-3)]GlcNAc(b1-3)Gal(b1-4)[Fuc(a1-3)]GlcNAc
# Summary of the method: as §1
# [8] = tested on: Gal(b1-4)GlcNAc(b1-3)GalNAc
# Summary of the method: as §1
# [9] = tested on: Gal(b1-4)GlcNAc(b1-3)[Fuc(a1-3)GlcNAc(b1-6)]Gal(b1-4)Glc
# Summary of the method: as §1
# [10] = tested on: Gal(b1-4)GlcNAc(b1-3)Gal(b1-4)GlcNAc(b1-3)Gal(b1-4)GlcNAc(b1-3)Gal(b1-4)GlcNAc(b1-3)Gal(b1-4)GlcNAc(b1-3)Gal(b1-4)GlcNAc(b1-2)Man(a1-3)[Gal(b1-4)GlcNAc(b1-3)Gal(b1-4)GlcNAc(b1-3)Gal(b1-4)GlcNAc(b1-3)Gal(b1-4)GlcNAc(b1-3)Gal(b1-4)GlcNAc(b1-3)Gal(b1-4)GlcNAc(b1-2)Man(a1-6)]Man(b1-4)GlcNAc(b1-4)GlcNAc
# Summary of the method: as §1
substance,measurement,setting,value
"SiiE (Salmonella typhimurium), A0A0H3NVH0",glycan array binding signal (z-score),[1],0.446
same,glycan array binding signal (z-score),[2],-0.187
AgI/II Vhelical-GFP (Streptococcus mutans),glycan array binding signal (z-score),[3],-0.113
same,glycan array binding signal (z-score),[4],6.41
"BambL (Burhholderia ambifaria), Q0B4G1",glycan array binding signal (z-score),[5],-0.314
"GspB (Streptococcus gordonii), Q939N5",glycan array binding signal (z-score),[1],-0.783
same,glycan array binding signal (z-score),[6],-0.739
Epa22,glycan array binding signal (z-score),[7],-0.575
same,glycan array binding signal (z-score),[8],-0.621
same,glycan array binding signal (z-score),[9],-0.173
"Wza (Escherichia coli), P0A930",glycan array binding signal (z-score),[1],2.94
AgI/IIC123-GFP (Streptococcus mutans),glycan array binding signal (z-score),[3],5
same,glycan array binding signal (z-score),[10],1.82
same,glycan array binding signal (z-score),[9],0.19
